# Laboratory results published in the supplement of paper PMC4466140.
# How the values were obtained:
# Test in all cases: SPOT peptide array binding signal intensity (averaged, normalized) (arbitrary units (background-subtracted, floor 0; scale differs between SH3 domains)); higher = stronger binding of the SH3 domain to the peptide
# AgAbp1 = target: AgAbp1
# Procedure, shortened: (§1)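 To measure binding, SH3 domains from four yeast species were fused to GST, expressed in E. coli BL21(DE3) and purified on glutathione Sepharose. Each domain was incubated at 10 μg/ml overnight at 4°C on cellulose membranes with synthetic 15-mer peptides whose cysteines were replaced by serines. Anti-GST antibody, an HRP anti-mouse secondary and luminol were used for detection, and images were quantified with Genespotter. Reported binding signal is normalized, background-subtracted spot intensity averaged over replicates, in arbitrary units that differ between domains.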
# AgBbc1 = target: AgBbc1
# Procedure, shortened: as §1
# AgBem1-D1 = target: AgBem1-D1
# Procedure, shortened: as §1
# AgBzz1-D1 = target: AgBzz1-D1
# Procedure, shortened: as §1
# AgBzz1-D2 = target: AgBzz1-D2
# Procedure, shortened: as §1
# AgCyk3 = target: AgCyk3
# Procedure, shortened: as §1
# AgFus1 = target: AgFus1
# Procedure, shortened: as §1
# AgHof1 = target: AgHof1
# Procedure, shortened: as §1
# AgHse1 = target: AgHse1
# Procedure, shortened: as §1
# AgLsb1 = target: AgLsb1
# Procedure, shortened: as §1
# AgLsb4 = target: AgLsb4
# Procedure, shortened: as §1
# AgMyo5 = target: AgMyo5
# Procedure, shortened: as §1
# AgNbp2 = target: AgNbp2
# Procedure, shortened: as §1
# AgRvs167 = target: AgRvs167
# Procedure, shortened: as §1
# AgSho1 = target: AgSho1
# Procedure, shortened: as §1
# AgSla1-D1-D2 = target: AgSla1-D1-D2
# Procedure, shortened: as §1
# AgSla1-D3 = target: AgSla1-D3
# Procedure, shortened: as §1
# CaAbp1-D1 = target: CaAbp1-D1
# Procedure, shortened: as §1
# CaAbp1-D2 = target: CaAbp1-D2
# Procedure, shortened: as §1
# CaBbc1 = target: CaBbc1
# Procedure, shortened: as §1
# CaBem1-D1 = target: CaBem1-D1
# Procedure, shortened: as §1
# CaBzz1-D1 = target: CaBzz1-D1
# Procedure, shortened: as §1
# CaBzz1-D2 = target: CaBzz1-D2
# Procedure, shortened: as §1
# CaCyk3 = target: CaCyk3
# Procedure, shortened: as §1
# CaFus1 = target: CaFus1
# Procedure, shortened: as §1
# CaHof1 = target: CaHof1
# Procedure, shortened: as §1
# CaHse1 = target: CaHse1
# Procedure, shortened: as §1
# CaLsb1 = target: CaLsb1
# Procedure, shortened: as §1
# CaLsb4 = target: CaLsb4
# Procedure, shortened: as §1
# CaMyo5 = target: CaMyo5
# Procedure, shortened: as §1
# CaNbp2 = target: CaNbp2
# Procedure, shortened: as §1
# CaRvs167 = target: CaRvs167
# Procedure, shortened: as §1
# CaRvs167-3 = target: CaRvs167-3
# Procedure, shortened: as §1
# CaSho1 = target: CaSho1
# Procedure, shortened: as §1
# CaSla1-D1-D2 = target: CaSla1-D1-D2
# Procedure, shortened: as §1
# CaSla1-D3 = target: CaSla1-D3
# Procedure, shortened: as §1
# ScAbp1 = target: ScAbp1
# Procedure, shortened: as §1
# ScBbc1 = target: ScBbc1
# Procedure, shortened: as §1
# ScBem1-D1 = target: ScBem1-D1
# Procedure, shortened: as §1
# ScBzz1-D1 = target: ScBzz1-D1
# Procedure, shortened: as §1
# ScBzz1-D2 = target: ScBzz1-D2
# Procedure, shortened: as §1
# ScCyk3 = target: ScCyk3
# Procedure, shortened: as §1
# ScFus1 = target: ScFus1
# Procedure, shortened: as §1
# ScHof1 = target: ScHof1
# Procedure, shortened: as §1
# ScHse1 = target: ScHse1
# Procedure, shortened: as §1
# ScLsb1 = target: ScLsb1
# Procedure, shortened: as §1
# ScLsb2 = target: ScLsb2
# Procedure, shortened: as §1
# ScLsb3 = target: ScLsb3
# Procedure, shortened: as §1
# ScLsb4 = target: ScLsb4
# Procedure, shortened: as §1
# ScMyo3 = target: ScMyo3
# Procedure, shortened: as §1
# ScMyo5 = target: ScMyo5
# Procedure, shortened: as §1
# ScNbp2 = target: ScNbp2
# Procedure, shortened: as §1
# ScPex13 = target: ScPex13
# Procedure, shortened: as §1
# ScRvs167 = target: ScRvs167
# Procedure, shortened: as §1
# ScSho1 = target: ScSho1
# Procedure, shortened: as §1
# ScSla1-D1-D2 = target: ScSla1-D1-D2
# Procedure, shortened: as §1
# ScSla1-D3 = target: ScSla1-D3
# Procedure, shortened: as §1
# SpAbp1-D1 = target: SpAbp1-D1
# Procedure, shortened: as §1
# SpBbc1 = target: SpBbc1
# Procedure, shortened: as §1
# SpBzz1-D1 = target: SpBzz1-D1
# Procedure, shortened: as §1
# SpBzz1-D2 = target: SpBzz1-D2
# Procedure, shortened: as §1
# SpCyk3 = target: SpCyk3
# Procedure, shortened: as §1
# SpHof1 = target: SpHof1
# Procedure, shortened: as §1
# SpHof1-2 = target: SpHof1-2
# Procedure, shortened: as §1
# SpHof1-3 = target: SpHof1-3
# Procedure, shortened: as §1
# SpHse1 = target: SpHse1
# Procedure, shortened: as §1
# SpLsb1 = target: SpLsb1
# Procedure, shortened: as §1
# SpLsb4 = target: SpLsb4
# Procedure, shortened: as §1
# SpMyo1 = target: SpMyo1
# Procedure, shortened: as §1
# SpNbp2 = target: SpNbp2
# Procedure, shortened: as §1
# SpPex13 = target: SpPex13
# Procedure, shortened: as §1
# SpRvs167 = target: SpRvs167
# Procedure, shortened: as §1
# SpSla1-D1-D2 = target: SpSla1-D1-D2
# Procedure, shortened: as §1
# SpSla1-D3 = target: SpSla1-D3
# Procedure, shortened: as §1
binder,measurement,setting,value
GAGERPRLVPRPINV,SPOT peptide array binding signal intensity,AgAbp1,13
same,SPOT peptide array binding signal intensity,AgBbc1,148
same,SPOT peptide array binding signal intensity,AgBem1-D1,23
same,SPOT peptide array binding signal intensity,AgBzz1-D1,27
same,SPOT peptide array binding signal intensity,AgBzz1-D2,33
same,SPOT peptide array binding signal intensity,AgCyk3,6
same,SPOT peptide array binding signal intensity,AgFus1,4.5
same,SPOT peptide array binding signal intensity,AgHof1,8.5
same,SPOT peptide array binding signal intensity,AgHse1,≤ 0
same,SPOT peptide array binding signal intensity,AgLsb1,9
same,SPOT peptide array binding signal intensity,AgLsb4,28
same,SPOT peptide array binding signal intensity,AgMyo5,0.5
same,SPOT peptide array binding signal intensity,AgNbp2,≤ 0
same,SPOT peptide array binding signal intensity,AgRvs167,2
same,SPOT peptide array binding signal intensity,AgSho1,≤ 0
same,SPOT peptide array binding signal intensity,AgSla1-D1-D2,≤ 0
same,SPOT peptide array binding signal intensity,AgSla1-D3,1
same,SPOT peptide array binding signal intensity,CaAbp1-D1,17
same,SPOT peptide array binding signal intensity,CaAbp1-D2,8
same,SPOT peptide array binding signal intensity,CaBbc1,314
same,SPOT peptide array binding signal intensity,CaBem1-D1,68.5
same,SPOT peptide array binding signal intensity,CaBzz1-D1,109
same,SPOT peptide array binding signal intensity,CaBzz1-D2,51.2
same,SPOT peptide array binding signal intensity,CaCyk3,285
same,SPOT peptide array binding signal intensity,CaFus1,≤ 0
same,SPOT peptide array binding signal intensity,CaHof1,0.5
same,SPOT peptide array binding signal intensity,CaHse1,≤ 0
same,SPOT peptide array binding signal intensity,CaLsb1,0.75
same,SPOT peptide array binding signal intensity,CaLsb4,102
same,SPOT peptide array binding signal intensity,CaMyo5,6.5
same,SPOT peptide array binding signal intensity,CaNbp2,≤ 0
same,SPOT peptide array binding signal intensity,CaRvs167,3.5
same,SPOT peptide array binding signal intensity,CaRvs167-3,≤ 0
same,SPOT peptide array binding signal intensity,CaSho1,21
same,SPOT peptide array binding signal intensity,CaSla1-D1-D2,15.5
same,SPOT peptide array binding signal intensity,CaSla1-D3,0.75
same,SPOT peptide array binding signal intensity,ScAbp1,10
same,SPOT peptide array binding signal intensity,ScBbc1,29.5
same,SPOT peptide array binding signal intensity,ScBem1-D1,≤ 0
same,SPOT peptide array binding signal intensity,ScBzz1-D1,13
same,SPOT peptide array binding signal intensity,ScBzz1-D2,44.5
same,SPOT peptide array binding signal intensity,ScCyk3,53
same,SPOT peptide array binding signal intensity,ScFus1,≤ 0
same,SPOT peptide array binding signal intensity,ScHof1,3.25
same,SPOT peptide array binding signal intensity,ScHse1,4.5
same,SPOT peptide array binding signal intensity,ScLsb1,98.2
same,SPOT peptide array binding signal intensity,ScLsb2,4.5
same,SPOT peptide array binding signal intensity,ScLsb3,531
same,SPOT peptide array binding signal intensity,ScLsb4,20
same,SPOT peptide array binding signal intensity,ScMyo3,47.5
same,SPOT peptide array binding signal intensity,ScMyo5,4
same,SPOT peptide array binding signal intensity,ScNbp2,8
same,SPOT peptide array binding signal intensity,ScPex13,1
same,SPOT peptide array binding signal intensity,ScRvs167,91.3
same,SPOT peptide array binding signal intensity,ScSho1,13.5
same,SPOT peptide array binding signal intensity,ScSla1-D1-D2,25.5
same,SPOT peptide array binding signal intensity,ScSla1-D3,20
same,SPOT peptide array binding signal intensity,SpAbp1-D1,11
same,SPOT peptide array binding signal intensity,SpBbc1,22.8
same,SPOT peptide array binding signal intensity,SpBzz1-D1,384
same,SPOT peptide array binding signal intensity,SpBzz1-D2,0.75
same,SPOT peptide array binding signal intensity,SpCyk3,8
same,SPOT peptide array binding signal intensity,SpHof1,5.5
same,SPOT peptide array binding signal intensity,SpHof1-2,6
same,SPOT peptide array binding signal intensity,SpHof1-3,5.75
same,SPOT peptide array binding signal intensity,SpHse1,≤ 0
same,SPOT peptide array binding signal intensity,SpLsb1,410
same,SPOT peptide array binding signal intensity,SpLsb4,740
same,SPOT peptide array binding signal intensity,SpMyo1,4.75
same,SPOT peptide array binding signal intensity,SpNbp2,≤ 0
same,SPOT peptide array binding signal intensity,SpPex13,≤ 0
same,SPOT peptide array binding signal intensity,SpRvs167,6.67
same,SPOT peptide array binding signal intensity,SpSla1-D1-D2,4
same,SPOT peptide array binding signal intensity,SpSla1-D3,1
